Data on 16 molecules can be found in PubChem BioAssay (NCATS).

Structures are written as SMILES. Results filed as inconclusive are left out. Values without a mark were called inactive. The source made the active and inactive calls. Calls follow the shape of the dose curve; as a rule, active = well fitted curve in the direction sought with a large enough effect; inconclusive = small, poorly fitted or top-dose-only effect, or another doubt; inactive = no such curve, though single readings can be large; an effect the other way counts as inactive or inconclusive.

The term viability denotes a read-out of living cells in per cent, often relative to untreated cells.

Assay [1] can be described thus: BET inhibitor-based combinations targeting novel dependencies in MECOM-rearranged (r) AML: SET-2 cell line (AID 2202231). Also: nearly all actives have a fitted effect of over 35% in size.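 As to viability: plate controls were DMSO treated cells for no effect and wells without cells for full effect.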 The note with it: SET-2 AML cells viability, CellTiter-Glo luminescence, 48 h; viability: active compounds read low, concentration not given here. The method in brief: (§1)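 Here, 11-point titrations of each agent were applied to 500 seeded cells and incubated 48 hr; CellTiter-Glo signal, scaled against DMSO and empty wells, was integrated as AUC, then Z-scored within the individual line.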

A short description of assay [2]: BET inhibitor-based combinations targeting novel dependencies in MECOM-rearranged (r) AML: OCI-AML3 cell line (AID 2202232). Also: nearly all actives have a fitted effect of over 35% in size. Conditions: Potency: OCI-AML3 viability. The procedure, abridged:
as §1

Assay [3] can be described thus: BET inhibitor-based combinations targeting novel dependencies in MECOM-rearranged (r) AML: MV-4-11 cell line (AID 2202233). Also: nearly all actives have a fitted effect of over 45% in size. The procedure, abridged:
(§2)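 Normalized to DMSO and empty-well controls, the luminescence data from CellTiter-Glo after 48 hr drug exposure were fitted across 11 concentrations. Reported metrics are area under the dose-response curve and its Z-transformed form.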

A short description of assay [4]: BET inhibitor-based combinations targeting novel dependencies in MECOM-rearranged (r) AML: HNT-34 cell line (AID 2202234). Also: nearly all actives have a fitted effect of over 35% in size. The procedure, abridged: as §2
Assay [5] is described as follows: BET inhibitor-based combinations targeting novel dependencies in MECOM-rearranged (r) AML: UCSD-AML1 cell line (AID 2202235). Also: nearly all actives have a fitted effect of over 40% in size. The procedure, abridged: as §2
Assay [6] in a line: BET inhibitor-based combinations targeting novel dependencies in MECOM-rearranged (r) AML: AML-191 cell line (AID 2202236; also: nearly all actives have a fitted effect of over 35% in size). The procedure, abridged:
as §1

Assay [7] can be described thus: BET inhibitor-based combinations targeting novel dependencies in MECOM-rearranged (r) AML: AML-194 cell line (AID 2202237; also: nearly all actives have a fitted effect of over 40% in size). The method in brief: as §1
Potency is read from the fitted curve at half-maximal effect.

As for `O=C([O-])C[O-].[Pt+2]`, the viability in assay [1] is 115%. Also, the Potency entry in assay [2], in assay [3], in assay [4], in assay [5], in assay [6] and in assay [7] was “inactive” throughout.

On to `O=C(/C=C/c1ccc(CN(CCO)CCc2c[nH]c3ccccc23)cc1)NO`, for which the Potency in assay [1] was 0.166 µM (active); in assay [2], 0.132 µM (active); in assay [3] it was 0.0934 µM (active); in assay [4] it was 0.148 µM (active); in assay [5], 0.132 µM (active); in assay [6], 0.148 µM (active). For the same molecule, the Potency in assay [7] was 0.332 µM (active).

For `CC(=O)N[C@H]1[C@H](O[C@@H]2c3ccc(c(Cl)c3)Oc3cc4cc(c3O[C@@H]3O[C@H](CO)[C@@H](O)[C@H](O)[C@H]3NC(=O)CCCCCCCC(C)C)Oc3ccc(cc3Cl)C[C@H]3NC(=O)[C@H](N)c5ccc(O)c(c5)Oc5cc(O)cc(c5)[C@H](NC3=O)C(=O)N[C@H]4C(=O)N[C@H]3C(=O)N[C@@H]2C(=O)N[C@@H](C(=O)O)c2cc(O)cc(O[C@H]4O[C@H](CO)[C@@H](O)[C@H](O)[C@@H]4O)c2-c2cc3ccc2O)O[C@H](CO)[C@@H](O)[C@@H]1O`, the viability in assay [1] was 113%. Also, the Potency result in assay [2], in assay [3], in assay [4], in assay [5], in assay [6] and in assay [7] was “inactive” each time.

As to `CNCCCOc1cc(F)c(-c2c(Cl)nc3ncnn3c2N[C@@H](C)C(F)(F)F)c(F)c1`, the Potency was 0.148 µM (active) in assay [1]; 0.0833 µM (active) in assay [2]; 0.0934 µM (active) in assay [3]; 0.0742 µM (active) in assay [4]; 0.118 µM (active) in assay [5]; 0.0934 µM (active) in assay [6]. Moreover, in assay [7], the Potency was 0.105 µM (active).

For the molecule `Cc1cnc(NC(=O)c2cc(Oc3cnc(C(=O)N(C)C)nc3)c3cc(C)oc3c2)cn1`, the viability in assay [1] was 126%. The Potency entry in assay [2], in assay [3], in assay [4], in assay [5], in assay [6] and in assay [7] was “inactive” each time.

Turning to `CC(C)c1ccc(Cn2ccc3c4c(N)nc(NC5CC5)nc4ccc32)cc1`, the Potency in assay [1] was 0.468 µM (active); in assay [2], 1.48 µM (active); in assay [3], 2.09 µM (active); in assay [4], 1.32 µM (active); in assay [5] it was 1.32 µM (active); in assay [6], 1.32 µM (active). The Potency in assay [7] was 1.48 µM (active).

Take `CN1CCCN(C(=O)c2cccc(-c3ccc(/C=C4/C(=O)Nc5ccc(Cl)cc54)o3)c2)CC1`: the Potency was 20.9 µM (active) in assay [1]; 6.61 µM (active) in assay [2]; 0.662 µM (active) in assay [3]; 2.63 µM (active) in assay [4]; 1.32 µM (active) in assay [5]; 2.95 µM (active) in assay [6]. Further, the Potency in assay [7] was 1.86 µM (active).

As to `C=CCNc1c(O)cc2c(O)c1C[C@@H](C)C[C@H](OC)[C@H](O)[C@@H](C)/C=C(/C)[C@H](OC(N)=O)[C@@H](OC)/C=C\C=C(\C)C(=O)N2`, the Potency in assay [1] is 4.68 µM (active); in assay [2] it was 0.742 µM (active); in assay [3], 0.148 µM (active); in assay [4], 4.17 µM (active); in assay [5] it was 1.32 µM (active); in assay [6], 5.9 µM (active). The Potency in assay [7] was 3.32 µM (active).

For the molecule `COc1ccc(S(=O)(=O)N(CCO)c2ccccc2CN(C)C/C=C/c2ccc(Cl)cc2)cc1`, the Potency in assay [1] is 20.9 µM (active); in assay [2] it was 14.8 µM (active); in assay [3], 18.6 µM (active); in assay [4], 13.2 µM (active); in assay [5], 16.6 µM (active); in assay [6], 14.8 µM (active). Also, the Potency in assay [7] is 18.6 µM (active).

`CC(C)(O)[C@H]1CC[C@@](C)([C@H]2[C@@H](O)C[C@@]3(C)[C@@H]4C[C@H](O[C@@H]5O[C@H](CO)[C@@H](O)[C@H](O)[C@H]5O)[C@H]5C(C)(C)[C@@H](O[C@@H]6OC[C@@H](O)[C@H](O)[C@H]6O)CC[C@@]56C[C@@]46CC[C@]23C)O1`: the viability in assay [1] was 118%. Also, the Potency entry in assay [2], in assay [3], in assay [4], in assay [5], in assay [6] and in assay [7] was “inactive” throughout.

Regarding `COc1cccc2c1C(=O)c1c(O)c3c(c(O)c1C2=O)C[C@@](O)(/C(CO)=N/NC(=O)CCCCCN1C(=O)C=CC1=O)C[C@@H]3O[C@H]1C[C@H](N)[C@H](O)[C@H](C)O1`, the Potency in assay [1] was 2.95 µM (active); in assay [2] it was 0.417 µM (active); in assay [3] it was 0.186 µM (active); in assay [4] it was 0.934 µM (active); in assay [5], 0.525 µM (active); in assay [6], 1.05 µM (active). Besides, the Potency in assay [7] is 0.934 µM (active).

For the molecule `CC(/C=C1\SC(=S)N(CC(=O)O)C1=O)=C\c1ccccc1`, in assay [1], the viability was 113%. In addition, the Potency entry in assay [2], in assay [3], in assay [4], in assay [5], in assay [6] and in assay [7] was “inactive” throughout.

In the case of `COc1cc(Nc2cnc(C#N)c(O[C@H](C)CN(C)C)n2)ncc1-c1cnn(C)c1`, the Potency in assay [1] was 3.72 µM (active); in assay [2], 1.32 µM (active); in assay [3] it was 0.742 µM (active); in assay [4], 2.95 µM (active); in assay [5], 1.86 µM (active); in assay [6], 1.86 µM (active). Also, in assay [7], the Potency is 1.48 µM (active).

For `CCC(=C/[C@H](C)C/C=C/C(C)=C/[C@@H](C)C(=O)[C@@H](C)[C@H](O)[C@@H](C)C/C(C)=C/C(=O)O)/C=C/[C@@H]1OC(=O)C=C[C@@H]1C`, the Potency in assay [1] was 0.0074 µM (active); in assay [2], 0.0042 µM (active); in assay [3], 0.003 µM (active); in assay [4] it was 0.0037 µM (active); in assay [5] it was 0.0033 µM (active); in assay [6], 0.003 µM (active). In addition, the Potency in assay [7] is 0.0019 µM (active).

On to `COc1cc(OC)c(/C=C/S(=O)(=O)Cc2ccc(OC)c(OP(=O)(O)O)c2)c(OC)c1`, for which the Potency is 0.132 µM (active) in assay [1]; 0.118 µM (active) in assay [2]; 0.132 µM (active) in assay [3]; 0.105 µM (active) in assay [4]; 0.118 µM (active) in assay [5]; 0.118 µM (active) in assay [6]. Also, the Potency in assay [7] is 0.118 µM (active).

On to `O=C(Nc1cc(Oc2cc(F)c(NC(=O)C3(C(=O)Nc4ccc(F)cc4)CC3)cc2F)ccn1)C1CC1`, for which the Potency in assay [1] was 11.8 µM (active); in assay [2], 11.8 µM (active); in assay [3], 0.235 µM (active); in assay [4] it was 7.42 µM (active); in assay [5] it was 14.8 µM (active); in assay [6] it was 16.6 µM (active). Besides, the Potency in assay [7] was 14.8 µM (active).
